The values below come from PubChem BioAssay (EPA / NIEHS).

The structures appear in SMILES notation. “And” between values parts separate entries of the source, which are not always exact repeats. Identical values can stand only once. Some structures have more than one record in an assay (separate samples or runs), and their calls can disagree. The source made the active and inactive calls. The calls were made as follows: active = hit-call score of the fitted dose curve at least 0.9, where 1 is the maximum; inactive = score below 0.9.

Read-out in this test: Collagen IV, COL4A1 (gene 1282)
As to the kind of experiment: BSK_MyoF_CollagenIV: BioMAP Diversity Plus: MyoF Assay for Collagen IV Biomarker Activity (AID 2284247). To be noted: primary human lung fibroblasts. How it is done:
BSK_MyoF is a cell-based, multiplexed-readout assay that uses lung fibroblasts, […], with measurements taken at 24 hours after chemical dosing in a microplate: 96-well plate.BSK_MyoF_CollagenIV is an assay component measured in the BSK_MyoF assay. It measures Collagen IV antibody related to regulation of gene expression using ELISA technology.Data from the assay component BSK_MyoF_CollagenIV was analyzed at the endpoint, BSK_MyoF_CollagenIV, in the positive analysis fitting direction relative to DMSO as the negative control and baseline of activity. Using a type of binding reporter, gain or loss-of-signal activity can be used to understand protein changes. To generalize the intended target to other relatable targets, this assay endpoint is annotated to the 'cell adhesion molecules' intended target family, where the subfamily is 'collagen'.
The levels of cell surface (or secreted, indicated by the prefix "s") biomarker endpoints were measured by ELISA. Overt cytotoxicity to cells in confluent adherent cultures (all systems other than the BT system) was assessed by measuring total protein levels using sulforhodamine B (SRB) staining in parallel cultures at the time of biomarker measurements, indicated as SRB endpoints. For proliferation assays for adherent cell types, individual cell types are cultured at sub-confluence and relative cell numbers quantified by SRB staining at time points optimized for each system (48 h: 3C and CASM3C systems; 72 h: BT and HDF3CGF systems; 96 h: SAg system). SRB was performed by staining cells with 0.1% SRB after fixation with 10% TCA and reading wells at 560 nm.Viability and proliferation of PBMC (T cells) was quantified by Alamar Blue reduction for the SAg and BT systems. For PBMC viability (referred to as PBMC Cytotoxicity within the assay endpoint names), cells were plated (75,000/well in a 96-well plate) and then chemical samples added for 1 h before addition of activators, SEB and TSST-1 (20 ng/mL final concentration each). Cells were incubated for 90 h. Then, Alamar Blue (20 uL/well) (Invitrogen, Cat DAL1100) was added for 6 h, and the plates were read with a fluorescence microplate reader at 546/580 nm (excitation/emission). For PBMC proliferation, cells were plated and activated as above but incubated for only 16 h prior to addition of Alamar Blue. Plates were read after 6 h.
In the case of `OCC(F)(F)C(F)(F)C(F)(F)C(F)(F)C(F)(F)C(F)(F)CO`, the outcome was inactive.

Consider `O=S(=O)(OCC(F)(F)F)C(F)(F)C(F)(F)C(F)(F)C(F)(F)F`, for which the result was inactive. With `O=C=NCc1cccc(CN=C=O)c1`, the outcome was inactive. As to `CCN(CCO)S(=O)(=O)C(F)(F)C(F)(F)C(F)(F)C(F)(F)C(F)(F)C(F)(F)C(F)(F)C(F)(F)F`, the outcome was inactive.

Take `CC(C)CCCC(C)CCO` (stereo not given): the result was inactive. The same measure, in the same setting: as for `O=C(O)C(F)(F)C(F)(F)C(F)(F)C(F)(F)C(F)(F)C(F)(F)C(F)F`, the entry is “inactive”; as for `C[C@]12CC[C@H]3C(=CCc4cc(O)ccc43)[C@@H]1CCC2=O`, “inactive”. On to `O=C1c2c(O)ccc(Nc3ccc(CCO)cc3)c2C(=O)c2c([N+](=O)[O-])ccc(O)c21`, for which the AC50 is 34.1 µM (active). Consider `O=C(O)C(F)(F)C(F)(F)C(F)(F)C(=O)O`, for which the result was inactive. With `O=C=Nc1cccc2c(N=C=O)cccc12`, the outcome was inactive. The same measure, in the same setting: with `O=C(O)CCC(F)(F)C(F)(F)C(F)(F)C(F)(F)C(F)(F)C(F)(F)C(F)(F)F` the entry was “inactive”.

For `Cc1cc(O)c(C(C)(C)C)cc1C(C)(C)C`, the AC50 was 4.74 µM (active). Consider `OCCCC(F)(F)C(F)(F)C(F)(F)C(F)(F)C(F)(F)C(F)(F)C(F)(F)C(F)(F)F`, for which the concentration at half-maximal activity (AC50) is 7.39 µM (active) and the outcome was inactive. Take `CC(C)(C)c1cc(CCC(=O)NCCCCCCNC(=O)CCc2cc(C(C)(C)C)c(O)c(C(C)(C)C)c2)cc(C(C)(C)C)c1O`: the result was inactive.

Take `CCN(CC)c1ccc(C=O)cc1`: the outcome was inactive.

Take `O=C(O)C(F)(F)OC(F)(F)C(F)(F)OC(F)(F)C(F)(F)OC(F)(F)F`: the outcome was inactive. Still for that read-out and setting: with `C[Si](Cl)(Cl)CCC(F)(F)C(F)(F)C(F)(F)C(F)(F)C(F)(F)C(F)(F)F` the entry was “inactive”; with `Cc1ccc(O)c(-n2nc3ccccc3n2)c1`, “inactive”. Regarding `CNS(=O)(=O)C(F)(F)C(F)(F)C(F)(F)C(F)(F)C(F)(F)C(F)(F)C(F)(F)C(F)(F)F`, the AC50 was 2.71 µM (active) and 3.58 µM (active). For `OCC(O)CC(F)(F)C(F)(F)C(F)(F)C(F)(F)F` (stereo not given), the result was inactive. Still for that read-out and setting: with `CCOC(=O)CC(=O)C(F)(F)C(F)(F)F` the entry was “inactive”.

In the case of `Nc1cc([N+](=O)[O-])cc(Cl)c1O`, the outcome was inactive.

Turning to `C=CC(=O)OCCC(F)(F)C(F)(F)C(F)(F)C(F)(F)F`, the result was inactive. For the compound `FC(F)(F)C(F)(F)C(F)(F)C(F)(F)C(F)(F)C(F)(F)C(F)(F)CCI`, the result was inactive. On to `OCC(F)(F)C(F)(F)C(F)(F)C(F)(F)C(F)(F)C(F)(F)C(F)(F)C(F)(F)CO`, for which the concentration at half-maximal activity (AC50) was 49.1 µM (active) and the outcome was inactive. As to `O=C(c1ccccc1)c1ccc(O)cc1O`, the outcome was inactive. For `NC(=O)C(F)(F)C(F)(F)C(F)(F)C(F)F`, the result was inactive. Turning to `NC(O)(C(F)(F)F)C(F)(F)F`, the outcome was inactive. Same read-out and setting: with `NC(=O)C(F)(F)C(F)(F)C(F)(F)C(F)(F)C(N)=O` the entry was “inactive”; with `CN(C(=O)C(F)(F)C(F)(F)C(F)(F)F)[Si](C)(C)C`, “inactive”; with `OC(O)C(F)(F)C(F)(F)F`, “inactive”. For the compound `O=C(O)CCC(F)(F)C(F)(F)C(F)(F)F`, the outcome was inactive. With `NS(=O)(=O)C(F)(F)C(F)(F)C(F)(F)C(F)(F)C(F)(F)C(F)(F)F`, the half-maximal activity concentration (AC50) is 25.5 µM (active) and 20.4 µM (active). For the compound `CCN(CC)c1ccc(C=O)c(O)c1`, the outcome was inactive.

With `CO[Si](C)(CCC(F)(F)C(F)(F)C(F)(F)C(F)(F)C(F)(F)C(F)(F)F)OC`, the outcome was inactive. `O=S(=O)(Cl)C(F)(F)C(F)(F)C(F)(F)C(F)(F)C(F)(F)C(F)(F)C(F)(F)C(F)(F)F`: the AC50 is 41.1 µM (active) and 30.1 µM (active). `O=C(Cl)C(F)(F)C(F)(F)C(F)(F)C(F)(F)C(F)(F)C(F)(F)C(F)(F)F`: the outcome was inactive. On to `OCCCCC(F)(F)C(F)(F)C(F)(F)C(F)(F)F`, for which the outcome was inactive.

By AC50 is commonly meant the concentration giving half of the maximal activity seen.
